# How the values were obtained:
# [1] = target: Tyrosine-protein kinase Fyn (Homo sapiens) (UniProt P06241); conditions: at 1 µM
# [2] = target: Tyrosine-protein kinase HCK (Homo sapiens) (UniProt P08631); conditions: at 0.1 µM
# [3] = target: Tyrosine-protein kinase HCK (Homo sapiens) (UniProt P08631); conditions: at 1 µM
# [4] = target: Insulin-like growth factor 1 receptor (Homo sapiens) (UniProt P08069); conditions: at 0.1 µM
# [5] = target: Insulin-like growth factor 1 receptor (Homo sapiens) (UniProt P08069); conditions: at 1 µM
# [6] = target: Insulin receptor (Homo sapiens) (UniProt P06213); conditions: at 0.1 µM
# [7] = target: Insulin receptor (Homo sapiens) (UniProt P06213); conditions: at 1 µM
# [8] = target: Insulin receptor-related protein (Homo sapiens) (UniProt P14616); conditions: at 0.1 µM
# [9] = target: Insulin receptor-related protein (Homo sapiens) (UniProt P14616); conditions: at 1 µM
# [10] = target: T1, Tyrosine-protein kinase ITK/TSK (Homo sapiens) (UniProt Q08881); conditions: at 0.1 µM
# T1 sequence (whole entry): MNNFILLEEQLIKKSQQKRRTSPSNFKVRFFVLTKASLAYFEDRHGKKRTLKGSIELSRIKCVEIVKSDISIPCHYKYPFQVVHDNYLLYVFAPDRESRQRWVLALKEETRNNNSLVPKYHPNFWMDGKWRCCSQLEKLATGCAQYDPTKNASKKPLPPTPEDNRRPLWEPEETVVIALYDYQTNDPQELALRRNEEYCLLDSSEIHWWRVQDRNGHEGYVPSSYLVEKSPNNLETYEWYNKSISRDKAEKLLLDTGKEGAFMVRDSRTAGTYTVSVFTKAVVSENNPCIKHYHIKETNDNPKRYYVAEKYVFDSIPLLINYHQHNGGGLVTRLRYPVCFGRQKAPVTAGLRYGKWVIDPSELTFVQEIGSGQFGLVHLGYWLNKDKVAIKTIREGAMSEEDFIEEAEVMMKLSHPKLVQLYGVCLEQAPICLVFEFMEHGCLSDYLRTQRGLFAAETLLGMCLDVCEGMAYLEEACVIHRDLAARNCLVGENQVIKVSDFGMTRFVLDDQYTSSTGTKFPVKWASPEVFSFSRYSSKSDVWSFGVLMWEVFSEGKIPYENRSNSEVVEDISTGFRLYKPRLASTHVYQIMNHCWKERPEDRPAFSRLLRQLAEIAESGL
# [11] = target: T1, Tyrosine-protein kinase ITK/TSK (Homo sapiens); conditions: at 1 µM
# [12] = target: Tyrosine-protein kinase JAK1 (Homo sapiens) (UniProt P23458); conditions: at 0.1 µM
# [13] = target: Tyrosine-protein kinase JAK1 (Homo sapiens) (UniProt P23458); conditions: at 1 µM
# [14] = target: Tyrosine-protein kinase JAK2 (Homo sapiens) (UniProt O60674); conditions: at 0.1 µM
# [15] = target: Tyrosine-protein kinase JAK2 (Homo sapiens) (UniProt O60674); conditions: at 1 µM
# [16] = target: T2, Tyrosine-protein kinase JAK3 (Homo sapiens) (UniProt P52333); conditions: at 0.1 µM
# T2 sequence (whole entry): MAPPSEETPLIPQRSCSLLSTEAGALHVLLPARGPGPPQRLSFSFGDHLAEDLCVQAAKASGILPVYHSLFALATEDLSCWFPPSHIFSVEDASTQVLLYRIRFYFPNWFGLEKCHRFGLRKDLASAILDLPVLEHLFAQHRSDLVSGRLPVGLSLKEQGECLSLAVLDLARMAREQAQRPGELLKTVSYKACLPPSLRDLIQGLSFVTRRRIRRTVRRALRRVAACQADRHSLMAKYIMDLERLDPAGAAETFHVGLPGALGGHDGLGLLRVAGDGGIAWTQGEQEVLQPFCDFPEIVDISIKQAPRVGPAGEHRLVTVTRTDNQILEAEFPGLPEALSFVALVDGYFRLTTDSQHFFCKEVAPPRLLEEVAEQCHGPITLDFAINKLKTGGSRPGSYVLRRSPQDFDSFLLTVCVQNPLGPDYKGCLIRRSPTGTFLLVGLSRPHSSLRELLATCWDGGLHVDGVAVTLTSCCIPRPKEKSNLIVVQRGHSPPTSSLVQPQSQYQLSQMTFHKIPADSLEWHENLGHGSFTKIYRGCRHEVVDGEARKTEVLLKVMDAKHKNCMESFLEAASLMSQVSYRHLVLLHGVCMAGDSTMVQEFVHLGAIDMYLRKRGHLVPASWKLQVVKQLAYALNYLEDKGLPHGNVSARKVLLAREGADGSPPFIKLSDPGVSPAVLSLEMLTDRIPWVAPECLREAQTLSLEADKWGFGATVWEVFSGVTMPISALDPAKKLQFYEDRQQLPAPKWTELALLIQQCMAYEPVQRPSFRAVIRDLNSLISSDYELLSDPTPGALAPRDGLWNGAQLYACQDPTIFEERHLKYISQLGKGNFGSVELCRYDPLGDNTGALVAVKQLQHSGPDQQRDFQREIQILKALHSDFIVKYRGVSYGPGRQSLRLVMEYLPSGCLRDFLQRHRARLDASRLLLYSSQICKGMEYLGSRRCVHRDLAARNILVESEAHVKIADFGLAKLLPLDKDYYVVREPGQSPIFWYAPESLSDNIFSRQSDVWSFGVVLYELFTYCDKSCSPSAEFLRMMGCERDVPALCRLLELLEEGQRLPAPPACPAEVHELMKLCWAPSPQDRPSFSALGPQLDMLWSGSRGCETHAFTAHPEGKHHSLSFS
# [17] = target: T2, Tyrosine-protein kinase JAK3 (Homo sapiens); conditions: at 1 µM
# [18] = target: Vascular endothelial growth factor receptor 2 (Homo sapiens) (UniProt P35968); conditions: at 0.1 µM
# [19] = target: Vascular endothelial growth factor receptor 2 (Homo sapiens) (UniProt P35968); conditions: at 1 µM
# [20] = target: Mast/stem cell growth factor receptor Kit (Homo sapiens) (UniProt P10721); conditions: at 0.1 µM;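 note: values are mean inhibition of KIT, from the GSK PKIS dataset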
# Sequence of Tyrosine-protein kinase JAK2 (Homo sapiens) (O60674 whole entry): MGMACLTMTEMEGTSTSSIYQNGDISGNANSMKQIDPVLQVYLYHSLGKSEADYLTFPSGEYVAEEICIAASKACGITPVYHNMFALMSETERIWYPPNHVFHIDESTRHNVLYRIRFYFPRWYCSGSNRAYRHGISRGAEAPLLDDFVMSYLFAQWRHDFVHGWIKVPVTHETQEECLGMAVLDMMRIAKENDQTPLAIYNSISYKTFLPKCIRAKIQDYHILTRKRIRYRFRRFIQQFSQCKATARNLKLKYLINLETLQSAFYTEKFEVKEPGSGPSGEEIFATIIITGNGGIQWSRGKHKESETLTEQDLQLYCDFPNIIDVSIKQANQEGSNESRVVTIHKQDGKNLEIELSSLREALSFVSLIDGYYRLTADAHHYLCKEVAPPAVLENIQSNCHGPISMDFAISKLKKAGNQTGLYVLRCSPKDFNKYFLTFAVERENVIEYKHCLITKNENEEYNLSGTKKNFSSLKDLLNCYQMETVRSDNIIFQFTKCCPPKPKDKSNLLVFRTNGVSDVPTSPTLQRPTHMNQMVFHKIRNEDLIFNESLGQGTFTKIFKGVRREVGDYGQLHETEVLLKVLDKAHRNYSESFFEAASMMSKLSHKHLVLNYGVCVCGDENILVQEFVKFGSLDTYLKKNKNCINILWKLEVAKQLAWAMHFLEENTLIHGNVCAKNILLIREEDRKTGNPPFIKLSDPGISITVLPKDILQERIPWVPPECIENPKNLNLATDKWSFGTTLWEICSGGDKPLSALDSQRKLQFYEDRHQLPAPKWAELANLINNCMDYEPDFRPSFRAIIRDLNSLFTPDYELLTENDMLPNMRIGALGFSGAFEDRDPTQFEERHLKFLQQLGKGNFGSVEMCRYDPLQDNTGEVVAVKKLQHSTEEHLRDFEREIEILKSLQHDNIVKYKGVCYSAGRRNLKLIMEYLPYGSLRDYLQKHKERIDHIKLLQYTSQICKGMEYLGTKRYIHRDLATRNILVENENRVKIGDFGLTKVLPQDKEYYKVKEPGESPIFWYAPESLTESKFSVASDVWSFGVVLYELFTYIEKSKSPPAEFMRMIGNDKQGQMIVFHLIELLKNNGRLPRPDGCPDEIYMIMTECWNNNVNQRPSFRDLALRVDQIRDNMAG
# Sequence of Tyrosine-protein kinase HCK (Homo sapiens) (P08631 2-526 limits assumed): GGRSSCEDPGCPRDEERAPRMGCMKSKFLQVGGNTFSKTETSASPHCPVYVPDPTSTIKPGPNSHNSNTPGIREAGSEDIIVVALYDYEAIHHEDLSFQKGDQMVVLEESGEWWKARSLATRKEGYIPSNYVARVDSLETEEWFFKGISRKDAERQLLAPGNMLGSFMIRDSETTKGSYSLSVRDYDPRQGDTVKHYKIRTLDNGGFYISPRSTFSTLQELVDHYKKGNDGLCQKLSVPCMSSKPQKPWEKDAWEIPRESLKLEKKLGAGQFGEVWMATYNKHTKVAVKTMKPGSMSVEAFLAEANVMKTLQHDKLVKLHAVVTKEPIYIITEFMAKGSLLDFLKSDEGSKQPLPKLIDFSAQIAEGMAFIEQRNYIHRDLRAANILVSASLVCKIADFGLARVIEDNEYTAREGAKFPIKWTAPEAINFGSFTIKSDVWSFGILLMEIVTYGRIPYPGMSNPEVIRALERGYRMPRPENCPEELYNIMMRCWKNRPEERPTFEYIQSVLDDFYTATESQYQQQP
# Sequence of Tyrosine-protein kinase JAK1 (Homo sapiens) (P23458 whole entry): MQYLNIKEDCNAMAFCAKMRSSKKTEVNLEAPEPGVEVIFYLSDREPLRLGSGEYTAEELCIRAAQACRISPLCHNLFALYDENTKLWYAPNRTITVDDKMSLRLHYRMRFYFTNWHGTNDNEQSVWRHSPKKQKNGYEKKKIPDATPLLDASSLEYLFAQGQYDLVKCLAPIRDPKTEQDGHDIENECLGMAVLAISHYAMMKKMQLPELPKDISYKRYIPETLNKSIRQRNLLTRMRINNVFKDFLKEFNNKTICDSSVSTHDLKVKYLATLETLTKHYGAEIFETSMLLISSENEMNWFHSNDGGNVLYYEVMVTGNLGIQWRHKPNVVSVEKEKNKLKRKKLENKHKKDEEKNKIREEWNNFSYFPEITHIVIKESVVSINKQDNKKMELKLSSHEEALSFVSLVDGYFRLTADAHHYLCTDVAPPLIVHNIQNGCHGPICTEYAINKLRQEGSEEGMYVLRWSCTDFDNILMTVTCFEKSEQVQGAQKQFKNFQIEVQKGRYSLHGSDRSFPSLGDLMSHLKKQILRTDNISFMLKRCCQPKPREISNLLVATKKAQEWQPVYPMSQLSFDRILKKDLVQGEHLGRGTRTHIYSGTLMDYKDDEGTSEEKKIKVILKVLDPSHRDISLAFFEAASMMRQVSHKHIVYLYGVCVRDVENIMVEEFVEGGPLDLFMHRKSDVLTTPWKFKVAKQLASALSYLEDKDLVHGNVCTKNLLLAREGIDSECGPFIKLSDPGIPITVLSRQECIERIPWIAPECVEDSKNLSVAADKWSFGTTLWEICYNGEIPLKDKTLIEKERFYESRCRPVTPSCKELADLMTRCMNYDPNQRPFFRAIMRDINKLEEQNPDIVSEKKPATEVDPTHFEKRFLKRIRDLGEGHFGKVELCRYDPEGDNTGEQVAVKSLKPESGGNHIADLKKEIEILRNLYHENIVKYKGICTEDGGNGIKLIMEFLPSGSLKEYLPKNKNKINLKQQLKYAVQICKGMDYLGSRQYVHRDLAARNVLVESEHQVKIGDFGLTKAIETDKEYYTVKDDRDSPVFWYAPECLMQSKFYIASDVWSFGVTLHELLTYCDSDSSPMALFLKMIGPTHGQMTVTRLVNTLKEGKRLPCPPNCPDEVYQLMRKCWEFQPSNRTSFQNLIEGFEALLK
# Sequence of Insulin-like growth factor 1 receptor (Homo sapiens) (P08069 31-736 limits assumed): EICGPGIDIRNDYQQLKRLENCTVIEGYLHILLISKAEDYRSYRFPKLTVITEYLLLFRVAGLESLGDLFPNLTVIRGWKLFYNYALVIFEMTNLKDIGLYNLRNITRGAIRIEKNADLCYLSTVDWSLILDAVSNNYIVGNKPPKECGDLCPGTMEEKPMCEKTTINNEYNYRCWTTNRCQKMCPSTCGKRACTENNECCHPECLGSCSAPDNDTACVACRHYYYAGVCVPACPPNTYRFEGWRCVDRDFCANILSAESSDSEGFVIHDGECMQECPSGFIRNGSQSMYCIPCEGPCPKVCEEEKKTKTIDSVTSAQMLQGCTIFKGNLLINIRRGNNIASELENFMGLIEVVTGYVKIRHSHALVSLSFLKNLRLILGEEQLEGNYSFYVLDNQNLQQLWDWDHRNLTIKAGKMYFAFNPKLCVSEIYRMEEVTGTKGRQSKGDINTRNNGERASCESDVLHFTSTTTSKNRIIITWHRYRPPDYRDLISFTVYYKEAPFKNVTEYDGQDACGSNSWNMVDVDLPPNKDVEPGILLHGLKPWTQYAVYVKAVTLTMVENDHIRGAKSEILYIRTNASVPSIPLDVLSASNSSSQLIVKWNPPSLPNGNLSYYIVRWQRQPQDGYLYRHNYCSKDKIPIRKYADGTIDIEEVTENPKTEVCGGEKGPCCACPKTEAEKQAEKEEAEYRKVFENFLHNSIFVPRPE
# Sequence of Insulin-like growth factor 1 receptor (Homo sapiens) (P08069 741-1367 limits assumed): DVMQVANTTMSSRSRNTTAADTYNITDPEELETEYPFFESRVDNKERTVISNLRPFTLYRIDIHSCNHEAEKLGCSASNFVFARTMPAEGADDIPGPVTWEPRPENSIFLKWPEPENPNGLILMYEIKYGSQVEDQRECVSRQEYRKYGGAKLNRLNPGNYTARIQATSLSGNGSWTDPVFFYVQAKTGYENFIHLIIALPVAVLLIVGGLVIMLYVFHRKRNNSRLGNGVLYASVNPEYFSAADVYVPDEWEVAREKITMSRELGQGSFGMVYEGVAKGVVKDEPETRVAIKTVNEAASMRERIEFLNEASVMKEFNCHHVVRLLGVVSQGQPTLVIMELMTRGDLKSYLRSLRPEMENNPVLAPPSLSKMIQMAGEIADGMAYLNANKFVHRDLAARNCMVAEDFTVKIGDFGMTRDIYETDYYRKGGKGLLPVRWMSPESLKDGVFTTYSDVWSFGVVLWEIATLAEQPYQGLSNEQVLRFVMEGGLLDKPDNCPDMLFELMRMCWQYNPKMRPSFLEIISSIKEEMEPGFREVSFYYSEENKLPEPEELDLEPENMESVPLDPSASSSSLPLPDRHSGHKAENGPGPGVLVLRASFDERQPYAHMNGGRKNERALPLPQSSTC
# Sequence of Tyrosine-protein kinase Fyn (Homo sapiens) (P06241 2-537 limits assumed): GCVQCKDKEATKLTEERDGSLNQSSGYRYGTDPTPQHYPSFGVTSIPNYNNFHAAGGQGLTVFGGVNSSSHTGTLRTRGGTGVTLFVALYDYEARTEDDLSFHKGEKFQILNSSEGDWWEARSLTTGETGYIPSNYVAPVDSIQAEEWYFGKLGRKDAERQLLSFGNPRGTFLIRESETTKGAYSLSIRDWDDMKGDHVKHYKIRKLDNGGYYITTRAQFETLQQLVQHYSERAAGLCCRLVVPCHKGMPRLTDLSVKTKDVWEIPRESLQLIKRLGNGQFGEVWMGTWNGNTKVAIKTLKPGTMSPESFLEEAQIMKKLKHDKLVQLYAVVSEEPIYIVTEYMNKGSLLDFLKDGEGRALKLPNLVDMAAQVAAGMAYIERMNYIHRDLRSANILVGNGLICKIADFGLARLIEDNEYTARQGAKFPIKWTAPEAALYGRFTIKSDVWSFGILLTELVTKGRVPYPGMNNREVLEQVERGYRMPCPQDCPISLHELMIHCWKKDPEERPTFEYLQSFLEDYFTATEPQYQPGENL
Compound,inhibition [1],inhibition [2],inhibition [3],inhibition [4],inhibition [5],inhibition [6],inhibition [7],inhibition [8],inhibition [9],inhibition [10],inhibition [11],inhibition [12],inhibition [13],inhibition [14],inhibition [15],inhibition [16],inhibition [17],inhibition [18],inhibition [19],inhibition [20]
O=S(=O)(CCOCc1ccc(-c2ccc3ncnc(Nc4ccc(OCc5cccc(F)c5)c(Cl)c4)c3c2)o1)c1ccccc1,0.6%,3.81%,6.35%,13%,8.7%,1.87%,3.13%,-2.12%,0.31%,-0.7%,1%,1.54%,2.21%,0.38%,0.42%,0.16%,2.6%,1.71%,8%,1.81%
NC(=O)c1cccc(Nc2nccc(Nc3cccc(F)c3)n2)c1,43.2%,3.16%,30.8%,1.8%,20.9%,4.46%,21.1%,-0.57%,1.15%,-0.24%,2.4%,3.17%,32%,2.34%,46.6%,-1.62%,2.72%,5.1%,44.7%,42.5%
C[C@@H](Oc1cc(-n2cnc3ccc(OCC4CCN(C)CC4)cc32)sc1C(N)=O)c1ccccc1C(F)(F)F,12.6%,3.31%,32.6%,-4.89%,-1.61%,-0.09%,1.24%,-3.02%,-2.86%,-1.81%,0.89%,-1.08%,-2.39%,-0.93%,2.51%,-0.8%,30.1%,2.65%,34.4%,-0.76%
ON=C1CCc2cc(-c3nc(C4CCNCC4)[nH]c3-c3ccncc3)ccc21,0.87%,0.2%,4.24%,-1.78%,-0.56%,1.61%,-0.75%,-1.51%,-0.82%,0.74%,0.87%,-0.79%,0.05%,-0.01%,0.28%,-1.58%,3.17%,1.06%,4.49%,-3%
CCS(=O)(=O)c1ccc(OC)c(Nc2ncc(-c3cccc(OC)c3)o2)c1,76.5%,21.1%,67.2%,2.1%,4.95%,0.3%,5.78%,3.08%,3.36%,1.61%,5.9%,-0.79%,-4.39%,0.87%,1.58%,-1.19%,5.85%,48.4%,73.2%,73.4%
NS(=O)(=O)c1cccc(Nc2cc(-c3ccc(F)cc3)n[nH]2)c1,5.32%,3.23%,7.76%,0.35%,1.22%,0.86%,1.03%,1.9%,2.3%,1.67%,6.64%,3.56%,10.4%,0.36%,1.81%,-1.55%,1.11%,5.37%,15.3%,34.5%
COc1cc2ncn(-c3cc(OCc4ccccc4S(C)(=O)=O)c(C#N)s3)c2cc1OC,76.8%,16.2%,61.8%,4.3%,5.83%,5.14%,5.1%,3.69%,3.13%,2.84%,11.5%,3.78%,5.39%,2.72%,29.4%,5.19%,55%,25.6%,67.3%,5.42%

# Reference: ChEMBL document CHEMBL1961873, “Compounds: GSK PKIS; Assays: Nanosyn kinase panel” (2012)
